Screens as filed in PubChem.
The list is not random: actives were taken first. Their share in the collection is about 2.9%.
SNCA expr inh: Primary qHTS assay for inhibitors of alpha-synuclein gene (SNCA) expression; HEK-293 SNCA-luciferase knock-in, luminescence, 24 h; Potency, µM (highest dose often 57.2 µM), hits mostly inhibitors; actives 0.17% (n = 140,000); AID 1671194, 2021; also: nearly all actives have a fitted effect of over 45% in size
IP6K1 inhibitor: Primary qHTS assay for small molecule inhibitors of Inositol hexaphosphate kinase 1 (IP6K1) | Inositol hexakisphosphate kinase 1 (Homo sapiens), Q92551 | IP6K1 kinase, ADP-Glo luminescence, 2 h; hits give low values | activity change, % (series mostly up to about 58 µM) | actives 0.81% (n = 140,000) | AID 1645851, 2021; in the data active = activity change below about -25%
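ADP-Glo luminescence measures ADP made by human IP6K1 during a 2 h RT reaction with ATP/IP6 (mix at 1.3 mM/130 uM); top library doses 57.5 and 19.1 uM final.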
HEK293 viab: GF-AFC viability counterscreen for inhibitors of alpha-synuclein gene (SNCA) expression; Potency, µM (top dose mostly 57.1 µM), usual class: cytotoxic; AID 1671193, 2021; HEK-293-SNCA-luc viability, GF-AFC fluorescence, 24 h; actives 0.12% (n = 150,000); also: nearly all actives have a fitted effect of over 30% in size
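HEK-293-SNCA-luc cells (1500/well) plated 24 h, then exposed 24 h to a dilution series; GF-AFC added 30 min at 37C, fluorescence 405/540 nm; normalised to medium-only and DMSO wells, Hill fit.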
KDM5B inh: Primary screen for KDM5B Histone Demethylases FDH-coupled qHTS | actives 2.6% (n = 220,000) | Potency, µM (highest dose often 57.7 µM), most hits filed as inhibitors | AID 1347165, 2019 | KDM5B demethylase, FDH-coupled NADH fluorescence (FDH is formaldehyde dehydrogenase); also: nearly all actives have a fitted effect of over 70% in size
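Compound dilutions met 200 nM (final) KDM5BΔAP for 10 min at room temperature before substrate addition. The substrate mix held 12.5 µM H3K4me3 with cofactors 25 µM α-ketoglutarate and 50 µM Fe²⁺. NADH signal gain over 30 min defined activity.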
Hits are given with their value; i = inactive; ? = inconclusive; nt = no result shown; [ ] = another dose, or the depositor's remark. Unless noted, calls follow the shape of the dose curve; as a rule, active = well fitted curve in the direction sought with a large enough effect; inconclusive = small, poorly fitted or top-dose-only effect, or another doubt; inactive = no such curve, though single readings can be large; an effect the other way counts as inactive or inconclusive.

SMILES | SNCA expr inh | IP6K1 inhibitor | HEK293 viab | KDM5B inh
CC1Oc2ccc(NC(=O)c3ccc(Cl)cc3)cc2CN(C(C)C)C1=O (centres undefined) | i | i | i | i
COc1ccc(-c2nccc3c(=O)cc(N(C)C)oc23)cn1 | i | i | i | 40µM
O=C(NC1C=CS(=O)(=O)C1)c1ccc2nc(-c3ccc(F)cc3)cn2c1 (centres undefined) | i | i | i | 25µM
Oc1ccccc1CN1CCNc2cnc(OCc3cccnc3)cc2C1 | i | i | i | ?
CCCC1=C(C(=O)OCC)C(c2ccccc2Cl)NC(=O)N1CC (centres undefined) | nt | nt | nt | i
Cn1nc(C2CCNC2)c2c(C(=O)NCc3cccs3)cc(C3CC3)nc21 (centres undefined) | i | i | i | ?
O=C(O)C1=NOC2CN(Cc3cccc(C(F)(F)F)c3)CC12 (centres undefined) | i | i | i | 100µM
CNc1ncccc1C(=O)N1CC[C@@H](c2ccc3c(c2)OCO3)[C@H](O)C1 | ? | i | i | 28.2µM
CC(Cc1ccncc1)Nc1nccc(-c2cnn(-c3ccccc3)c2)n1 (centres undefined) | i | i | i | 32µM
CC(C)Cc1nc(N2CCN(CC(=O)N3CCOCC3)CC2)c(C#N)c2c1CCC2 | nt | nt | nt | i
Cc1[nH]c2ccccc2c1C1c2ccccc2C(=O)N1CC(=O)NCC(N)=O (centres undefined) | nt | nt | nt | i
O=C(NCc1cccs1)c1cc(-c2cccnc2)c2nncn2n1 | i | i | i | 100µM
O=C(Nc1ccc(Cl)cc1)N1Cc2[nH]cnc2C[C@H]1c1nc(-c2ccc(F)c(Cl)c2)no1 | i | i | ? | i
Cc1nn2c(c1-c1cccnc1N1CCOCC1)N(CC1CC1)CCC2 | i | i | i | 35µM
COC(=O)C(O)(c1ccc(N(C)C(=O)Nc2ccc(Cl)cc2)cc1)C(F)(F)F (centres undefined) | nt | nt | nt | i
COc1cc(-c2cn(C)c(=O)n3cc(COc4ccnn4C)nc23)ccn1 | i | i | i | 35µM
COc1ccc(C(=O)NCc2nnc3ccc(-c4ccc(C)c(C)c4)nn23)c(OC)c1 | i | i | i | ?
CCOC(=O)C1=C(COC(=O)c2ccccc2C(F)(F)F)NC(=O)NC1c1ccco1 (centres undefined) | nt | nt | nt | i
O=C1c2c(nc(CNCc3cnccn3)n2Cc2ccccc2)NCCN1Cc1cccc(Cl)c1 | i | i | i | 25.1µM
CCn1cc(-c2ccc(F)cc2)cc1C(=O)NCc1cccnc1 | i | i | i | i
Cc1ccc(C(=O)Oc2c(S(=O)(=O)c3ccccc3)c(C)nn2-c2ccccc2)cc1 | i | i | i | ?
Cc1ccc(-c2ccc3nnc(CNC(=O)c4ccc5c(c4)OCO5)n3n2)cc1 | i | i | i | i
COCCOC1CN(C2CCN(C(=O)c3ccc(OC)cc3)CC2)C12CCCCC2 (centres undefined) | i | i | i | i
COCC(=O)N1CCC(O)(c2ccccc2)[C@H](N2CCCC2)C1 (some centres undefined) | i | i | i | ?
COc1ccc(NC(=O)C2(C)CN(C)Cc3ccc(NCc4ccccc4)nc32)cn1 (centres undefined) | ? | i | ? | 32µM
SMILES | SNCA expr inh | IP6K1 inhibitor | HEK293 viab | KDM5B inh
COc1ccc(-c2ccc3nnc(CNC(=O)c4cccc(OC(F)(F)F)c4)n3n2)cc1 | i | i | i | ?
CN1CCOc2c(C(=O)NCCC(N)=O)cc(-c3ccccc3)cc21 | i | i | i | 35µM
Cc1cc(C)cc(NC(=O)CN(C)S(=O)(=O)c2ccc3[nH]c4c(c3c2)CCCC4)c1 | ? | i | i | ?
COC[C@@H]1CN(c2ncccn2)C[C@H]1C(=O)N(C)Cc1ccco1 | i | i | i | 18µM
Cc1ccc2c(c1)cc1c(=O)n(Cc3ccc(Cl)cc3)nc(C)n12 | i | i | i | ?
Cc1oc(-c2ccccc2)nc1C(=O)Nc1nc(C(C)C)cs1 | nt | nt | nt | i
CCCCc1ccc(NC(=O)CN2C(=O)NC(c3ccc(Cl)cc3)C3=C2COC3=O)cc1 (centres undefined) | 12.6µM | i | ? | i
C[S+](=O)([O-])CCn1ncc2cc(OCC3CCN(c4ncccn4)CC3)ccc21 | ? | i | i | 35µM
CC1(C)CC(Nc2nccc(-c3cnn(-c4ccccc4)c3)n2)CC(C)(C)N1 | i | i | i | 28µM
Cc1cc(C)nc(CNC(=O)c2ccc3nc(-c4ccc(F)cc4)cn3c2)n1 | i | i | i | 28µM
O=C(c1cc2ccccc2oc1=O)N(Cc1ccc(Cl)cc1)Cc1ccco1 | nt | nt | nt | i
O=C(c1cc(Cl)ccc1F)N1CCC(n2cc(-c3nc(-c4ccccc4)no3)nn2)C1 (centres undefined) | i | i | i | i
C=CCOC(=O)C1=C(C)N=C2SC=C(CC(=O)N3CCCC3)N2C1c1cc(OC)cc(OC)c1 (centres undefined) | i | i | i | i
FC(F)(F)c1ccc(N2C3CCC2CN(Cc2ccc(-c4cccs4)cc2)C3)cc1 | ? | i | i | 28µM
COCCn1ccc2c(C3=CCOCC3)nc(-c3cccc4[nH]ccc34)cc21 | i | i | ? | 35µM
O=C(c1noc(-c2ccc(F)cc2)n1)N1CCN(c2ccccc2)CC1 | i | i | i | ?
CCN(C)C(=O)C(C)N1CCc2onc(C(c3ccccc3)c3ccccc3)c2C1 (centres undefined) | i | i | i | i
COCCNC(=O)c1cc(C2CC2)nc2c1c(C1CCCN1)nn2-c1ccccc1 (centres undefined) | i | i | i | i
O=S(=O)(c1cccnc1)N1CCCCC1CCN1CCOCC1 (centres undefined) | i | i | i | i
Cc1nc(NCCN2CCCC(C(N)=O)C2)c2cccnc2n1 (centres undefined) | i | i | i | 25µM
CCC(Cn1ccnc1)NC(=O)c1cccc(NCc2ccc(F)cc2)c1 (centres undefined) | i | i | i | 20µM
COCCn1cc2c3c(cccc31)CN(C(=O)CCCc1ccccc1)CC2 | i | i | i | 25µM
O=C(NC1CCCc2c1[nH]c1c(Cl)cccc21)c1ccc2c(c1)OCO2 (centres undefined) | i | i | i | i
CC(C)CNC(=O)c1cc(C2CC2)nc2c1c(C1CCNC1)nn2C (centres undefined) | i | i | i | 89.1µM
COC[C@@H]1CN(c2ncccn2)C[C@H]1C(=O)O | i | i | i | 16µM
SMILES | SNCA expr inh | IP6K1 inhibitor | HEK293 viab | KDM5B inh
CC1=C[C@@H](CNC(=O)c2ccccc2)[C@H](C(C)C)C[C@H]1Cc1nc2ccccc2n1C | ? | i | 11µM | i
Cc1cc(C(=O)N[C@H]2[C@H](O)[C@H](O)C[C@@H]2c2ccc(N3CCOCC3)nc2)nn1C | i | i | i | 32µM
CC(C)CN1CCN(C(=O)C2CCN(C(=O)N3CC4CC(C3)[C@H]3CCCC(=O)N3C4)CC2)CC1 (some centres undefined) | i | i | i | i
COc1ccc(-c2cn(C)c(=O)n3cc(CN(C)C)nc23)cc1OC | i | i | i | 35µM
O=C(CCC[C@H]1NC[C@@H]2CC1CN(Cc1ccccc1)C2)NCCCc1ccccc1 | i | i | i | 7.1µM
COCc1nnc2n1CCC(NC(=O)Cc1c[nH]c3ccccc13)CC2 (centres undefined) | i | i | i | i
